Pf growth 48h – inhibits P. falciparum growth in the first generation, 48 h; P. falciparum luciferase growth in erythrocytes, 48 h; Potency, µM (titrated, usually from 28.7 µM), for the others: at the top dose activity change, negative = inhibition, usual class: inhibitors; 5.9% of 310,000 active; AID 504832; also: potency is read from the fitted curve at half-maximal effect; % is scaled to controls: 0 for no effect and ±100 for the full control effect
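Erythrocytes infected with P. falciparum carrying an integrated firefly luciferase reporter (2% hematocrit, 0.1% parasitemia final) were exposed to compounds in RPMI 1640 with 0.5% Albumax at 37 C, 5% CO2. Growth inhibition was scored as reduced luminescence.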
CHX counter-1 – counter-screen hit for Shiga toxin inhibitors, cycloheximide; max response, %; cell reporter, cycloheximide protein synthesis inhibition counterscreen; 12% of 300,000 active; in the data active = max response mostly above about 13%, no sharp cut-off; inactive = mostly below about 14%; also: read at 38.3 µM for the half of the compounds with a filed dose; 0% is about no effect
Shiga inhibitor – blocks Shiga toxin action in Vero cells; 9.2% of 290,000 active; inhibition, % at 38.7 µM; Vero cells, Shiga toxin protein synthesis inhibition reporter; AID 2315; in the data active = inhibition mostly above about 28%, no sharp cut-off; inactive = mostly below about 43%; also: 0% is about no effect
Pf growth 96h – P. falciparum growth inhibition at 96 hour, primary screen for plastid delayed-death inhibitors; 6.9% of 320,000 active; Potency, µM (series often up to 28.7 µM), for the others: top-dose activity change, negative = inhibition, actives largely listed as inhibitors; P. falciparum luciferase reporter growth, 96 h; AID 504834; also: potency is read from the fitted curve at half-maximal effect; % is scaled to controls: 0 for no effect and ±100 for the full control effect
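Infected RBCs, 2% Hct / 0.05% parasitemia final; luciferase-reporter P. falciparum; cpd 96 h, 37 C, 5% CO2; luciferase detection reagent; luminescence.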
CHX counter-2 – affects protein synthesis reporter in cycloheximide counter-screen; shares compounds with Shiga inhibitor; Cycloheximide counterscreen, protein synthesis reporter, Shiga toxin assay; Potency, µM (series often up to 38.3 µM), inactives show at the top dose activity (activation), hits mostly activators; 3% of 510 active; calls by dose curve; also: potency is read from the fitted curve at half-maximal effect; 0% is about no effect
Starred values were filed as active, the others as inactive; i = inactive; ? = inconclusive; · = not tested or not shown. Sampled rows, rich in hits. Any-hit rate of the full collection: about 21%. Unless noted, calls follow the shape of the dose curve; as a rule, active = well fitted inhibition curve with a large enough effect; inconclusive = small, poorly fitted or top-dose-only effect, or another doubt; inactive = no such curve, though single readings can be large or run the other way.

SMILES	Pf growth 48h	CHX counter-1	Shiga inhibitor	Pf growth 96h	CHX counter-2
C/C=C(\C)C(=O)NCCN1C2=NC[C@H](Cc3ccc(O)cc3)N2C[C@H]1Cc1ccc(O)cc1	?	0.2	11.8	?	·
CCOC(=O)N1CCN(S(=O)(=O)c2ccc(C(=O)NNc3nc4c(C)cc(C)cc4s3)cc2)CC1	?	5.2	42.8*	?	-5.3%
c1cc2c(cc1Cn1cnnn1)OCO2	2.7%	8.9	158.3*	47.3%	-2.2%
COc1ccc(-c2nc(NC(=O)CSc3nnc4ccccn34)ns2)cc1	-6.8%	2.2	44.2*	?	?
Cc1ccc(C)n1-c1ccc(NC(=O)c2ccccc2)cc1	?	7.1	32.2*	11.7µM*	?
COC(=O)c1c(NS(C)(=O)=O)sc2c1CCCC2	19.9%	-2.0	28.4*	·	0.4%
Cc1cc(C)nc(Sc2ccc3nnnn3n2)n1	25.8%	10.4	30.7*	20.3%	9.3%
CC(C)(C)C1CCC(C(=O)OCC(=O)c2ccc[nH]2)CC1 (stereo unspecified)	-6.9%	8.3	27.0*	5.6%	0.3%
NC(=O)Nc1ccc(C(=O)OCC(=O)N2CCc3ccccc3C2)cc1	-29.4%	·	·	?	·
COc1ccc2c(ccn2S(=O)(=O)c2ccccc2)c1	-12.8%	6.7	·	2.7%	·
O=C(Cc1ccccc1)NCCS(=O)c1ccc(Cl)cc1 (stereo unspecified)	12.2%	-5.2	-23.1	41.7%	·
O=C(NCCc1ccccc1)c1ccc2c(c1)S(=O)(=O)c1cc(Cl)ccc1C2=O	?	·	·	-6.8%	·
Cc1ccc(S(=O)(=O)CCC(=O)OCC(=O)c2c[nH]c3ccccc23)cc1	-1.0%	2.1	11.9	-33.0%	·
CN(C)S(=O)(=O)c1ccc(C(=O)OCC(=O)c2ccc3c(c2)NC(=O)CO3)cc1	-0.9%	2.1	42.3*	-2.1%	-2.9%
O=C1NC(=Nc2ccc(O)cc2)S/C1=C\C=C\c1ccco1	?	2.5	47.2*	?	?
Cc1nn(C(C)C(=O)NC2CCC(C)CC2)c(=O)c2nn(-c3ccccc3)c(C)c12 (stereo unspecified)	-2.3%	-1.7	30.6*	15.7%	?
CCOC(=O)N1CCN(C(=O)Nc2ccc3nc(C)c(C)nc3c2)CC1	?	5.6	136.4*	10.6%	-2.4%
COc1ccccc1CN(Cc1cccnc1)S(=O)(=O)c1ccc(-n2cnnn2)c(OC)c1	?	1.5	47.4*	8.28µM*	-1.8%
O=C(COc1ccc(S(=O)(=O)N2CCOCC2)cc1)NCc1ccccn1	-8.9%	-4.3	-26.1	-17.2%	·
CCN(CCn1cccn1)Cc1nc(-c2ccccc2)no1	14.1%	7.4	34.5*	?	3.8%
Cc1ccccc1C(=O)NN1CCOCC1	-3.7%	-1.2	20.6*	?	-1.1%
CCCCn1nc2cc(C(=O)NCCc3cccs3)ccc2c1OCC	?	11.0	38.4	?	·
NC1=NC(=O)/C(=C/c2cccs2)S1	-1.5%	9.0	45.7	?	·
CC(C)CNc1nc(Oc2ccc(=O)[nH]n2)nc(N2CCOCC2)n1	-1.8%	-2.2	15.4	28.8%	·
Cc1ccccc1-c1nc2ccccc2o1	·	10.6	-3.0	6.2%	·
SMILES	Pf growth 48h	CHX counter-1	Shiga inhibitor	Pf growth 96h	CHX counter-2
Cc1cccnc1NC(=O)c1ccccc1-c1ccccc1C(=O)Nc1ncccc1C	10.1%	12.0	19.7	37.4%	·
COc1ccccc1CNC(=O)c1csc2c1CCCC2	21.4%	6.3	38.8*	17.4%	3.3%
CC(C)Cc1nc2oc3c(NCC4CCCO4)ncnc3c2c2c1CCC2 (stereo unspecified)	?	-3.6	58.5*	4.65µM*	-4.4%
CCOC(=O)N1CCC2(CC1)C(C#N)=C(N)Oc1n[nH]c(C)c12	·	-3.1	-12.5	?	·
O=C(COC(=O)CCC(=O)c1ccc(F)cc1)Nc1ccc2[nH]c(=O)[nH]c2c1	16.4%	·	·	6.4%	·
O=C(CCN1C(=O)c2cccc3cccc(c23)C1=O)NC1CCS(=O)(=O)C1 (stereo unspecified)	50.8%	9.5	75.1*	63.7%	0.0%
COc1ccc(C(=O)CSc2nnc(C(CO)NC(=O)c3ccc(OC)cc3)n2C)cc1 (stereo unspecified)	-4.9%	-2.5	63.9*	·	-3.0%
CC(C)[C@H](NC(=O)[C@@H]1Cc2c([nH]c3ccccc23)C2c3ccccc3C(=O)N21)C(=O)NCC1CCCO1 (stereo partly specified)	?	-3.2	-3.0	?	·
CNC(=S)N/N=C(\C)c1ccc2c(c1)OCO2	23.6%	5.4	25.8	?	·
CCNc1nc(Oc2ccc(=O)[nH]n2)nc(N2CCOCC2)n1	·	-1.5	-16.3	-14.9%	·
COc1ccc(OCC(=O)N2CCC(n3nccc3NC(=O)C3CC3)CC2)cc1	15.8%	11.7	9.7	?	·
O=C(Cc1cccs1)Nc1nc(-c2ccc(F)c(F)c2)cs1	?	11.1	44.4*	?	4.0%
COc1ccccc1C(=O)Nc1nnc(SCC(=O)Nc2ccc3c(c2)oc2ccccc23)s1	57.2%	1.8	45.3*	?	11.3µM*
Cc1cc(OCC(=O)OCC(=O)N(C)Cc2ccccc2C)ccc1Cl	?	·	·	-21.7%	·
COCCN1CC(C(=O)NCc2ncccc2C)CCC1=O (stereo unspecified)	18.1%	0.8	-23.6	32.0%	·
COc1ccc(OC)c(NC(=O)Nc2ccc(Cl)cc2)c1	·	10.1	31.0	?	·
Cc1cc(NC(=O)CSc2nc3ccsc3c(=O)n2Cc2ccccn2)n[nH]1	7.5%	11.9	64.8*	?	1.2%
O=C(c1cnc(Cl)c(Cl)c1)N1CCC(Cc2ccccc2)CC1	-2.5%	1.7	-18.5	-2.0%	·
Cc1ccc2oc(=O)n(Cc3ccccc3)c2c1	-2.8%	12.4	1.5	?	·
CCC1(c2ccccc2)NC(=O)N(Cc2ccc(C(=O)OC)cc2)C1=O (stereo unspecified)	-12.8%	-3.8	-8.6	?	·
O=C(CSCc1ccccc1)N1CCN(C(=O)c2ccco2)CC1	6.1%	17.2	45.9*	·	?
CCOc1ccc(N(CC(=O)Nc2cccc(Cl)c2)S(=O)(=O)c2c(C)noc2C)cc1	·	-1.9	-4.0	26.4%	·
CCN1CCN(C(=S)Nc2ccc(Cl)cc2Cl)CC1	·	24.9*	26.5	55.7%	·
COc1ccccc1C(=O)N/C(=C\c1ccccc1)C(=O)NCc1ccco1	21.9%	0.9	11.4	0.9%	·
COc1ccc(-n2nc3c(c2NC(=O)c2ccccc2S(=O)(=O)C(F)F)CS(=O)(=O)C3)cc1	-12.0%	-2.2	17.1	?	·
Cc1cc(Cl)ccc1NC(=O)CN1CCCC1	-8.0%	3.3	-3.8	-28.8%	·
O=C(N/N=C/c1ccc(Br)s1)c1ccncc1	?	12.6	-7.5	?	·

Compound activity (PubChem BioAssay)
